Data from PubChem BioAssay (NCI).
About 83,000 compounds went through this panel and 20% of them were active in at least one assay; those are over-represented in the sample as a whole.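 Plates (96-well) were seeded with cells, treated with compound at one concentration, and incubated for 48 hours before percent growth was determined.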 A number with no mark means an inactive call. Active and inactive are the calls of the source. The calls were made as follows: active = growth percent below 10; inactive = the rest.

system: MDA-MB-468 breast; experiment: NCI-60 one-dose screen, 48 h (100 = growth as untreated, 0 = no growth, -100 = all killed); details: 10 µM unless noted

SMILES | growth
C=C(c1ccc(C(=O)O)c(F)c1)c1cc2c(cc1C)C(C)(C)C=CC2(C)C | 93.8%
COc1ccc(C(=O)NC(=O)Nc2ccc3c(c2)NC(=O)/C3=C\c2[nH]c(C)c(C(=O)O)c2C)cc1 | 76.2%
c1cc(C2CCCCC2)ccc1OCCCCCCN1CCNCC1 | 1.63% (active)
C=C[Si](OC(C)=O)(OC(C)=O)OC(C)=O | 109%
COc1ccc(/C=C(/C(=O)N2CCCCC2)c2cc(OC)c(OC)c(OC)c2)cc1 | 13.3%
O=C(c1ccc(Cl)cc1)C1[C@H](c2ccc(Cl)cc2)[C@@H](c2ccccc2)NC12C(=O)Nc1ccccc12 (stereo not given in full) | 50.7%
O=C(CN1CCN(C(=O)c2ccccc2)CC1)Nc1ccccc1SCc1ccccc1 | 56.4%
COc1cccc(-c2nc3sccn3c2-c2ccnc(NCCNS(=O)(=O)c3ccc(F)cc3)c2)c1 | 19.2%
COc1cccc(/C(C#N)=C/c2nc3c(N4CCOCC4)nc(Cl)nc3n2C)c1 | -63% (active)
CCOc1c(B(O)O)cccc1-c1nc2ccc3[nH]ncc3c2c2c1CCCC2 | 51.1%
O=C(O)c1cccc2c1-c1ccc(Cl)cc1C2 | 108%
CC(C)c1ccc(-n2c(=S)[nH]c3sc4cc(O)ccc4c3c2=O)cc1 | 96.5%
CCn1cc(C(=O)N/N=C/c2ccc(Br)cc2)c(=O)c2cc(F)c(N3CCNC(C)C3)c(F)c21 (stereo not given) | 82.5%
Cc1cccc(C(=O)N(C(C)C)C(C)C)c1 | 105%
COc1ccc(/C(C)=C(\c2ccc(Cl)cc2)c2ccc(OCCN3CCCCC3)cc2)cc1F | 15.7%
CC(=O)Oc1ccc(/C=N/NC(N)=S)nc1 | -13.9% (active)
CC1(C)CC[C@]23CC[C@]4(C)[C@H](CC[C@@H]5[C@@]6(C)C/C(=C/O)C(=O)C(C)(C)[C@@H]6CC[C@]54C)[C@H]2[C@H]1OC3 | 119%
COC(=O)Nc1nc2ccc(C(=O)c3ccc(N(C)C4COC4)cc3)cc2[nH]1 | -8.89% (active)
C=C1C(=O)O[C@H]2[C@H]1CC/C(Cn1cc(-c3ccccc3C(F)(F)F)nn1)=C\CC[C@@]1(C)O[C@@H]21 | -56.1% (active)
COc1ccc(/C=C(\C#N)c2cc3ccccc3[nH]2)cc1 | 17.7%

SMILES | growth
Cc1ccc(S(=O)(=O)N2CCCN(c3nc(-c4ccccc4)nc4nc(-c5ccccc5)oc34)CC2)cc1 | 109%
Cn1c(/C=C/[N+](=O)[O-])cc2ccccc21 | -36.6% (active)
CN(C)c1ccc2cc(-c3ccc(Cl)c(Cl)c3)c(N)nc2c1 | 18.9%
O=C1C(=O)c2ccc(Br)cc2-c2cc(Br)ccc21 | 0.713% (active)
O=C(CSc1nnc(-c2cc(-c3ccc(Cl)cc3)nc3ccccc23)n1-c1ccccc1)Nc1ccc(Cl)cc1 | 110%
CC(C)(C)c1ccc(C(=O)Nc2sc3c(c2C#N)CCC(=O)C3)cc1 | 2.73% (active)
COc1ccc(-c2cc(-c3ccc(Cl)cc3)nc(NCCCCNc3ccnc4cc(Cl)ccc34)n2)cc1 | 75.1%
COc1cc(CNC(=O)/C=C/C=C/c2ccc3c(c2)OCO3)ccc1OCc1cn(-c2ccc(C)c(C)c2)nn1 | 65.2%
COc1ccc(CCNC(=O)COc2cc3c(Nc4ccc(F)c(Cl)c4)ncnc3cc2OC)cc1OC | -10.1% (active)
CCOC(=O)c1cc(/C(=N\O)c2cc(OC)c(OC)c(OC)c2)n2cc(C)cc(C)c12 | 15.8%
CCN1CCN(c2cc(-c3cn[nH]c3-c3cc(C)cc(OC)c3)nc(-c3cccnc3)n2)CC1 | 54.3%
CC(C)(C)c1ccc(S(=O)(=O)Oc2ccc(-c3sc4cc(OS(=O)(=O)c5ccc(C(C)(C)C)cc5)ccc4c3C(=O)c3ccc(OCCN4CCCCC4)cc3)cc2)cc1 | 90%
CC(=O)N1N=C(c2ccc(Nc3nc(Nc4ccc(F)cc4)nc(Nc4ccc(Cl)cc4)n3)cc2)CC1c1ccc(N(C)C)cc1 (stereo not given) | 56.2%
COc1ccc(OC)c(-c2nc(SCC(=O)c3ccc(C#N)cc3)[nH]c(=O)c2C#N)c1 | 94.3%
NCCNC(=O)c1cccc(COc2ccccc2NC(=O)c2cc(Cl)c(Cl)[nH]2)c1 | 96%
C/C(=C(/c1ccccc1)c1ccc(N2C(=O)c3cccc4c(NCc5ccccc5)ccc(c34)C2=O)cc1)c1ccccc1 | 116%
C/C(=N\NC(=O)Cn1c(-c2ccc(S(C)(=O)=O)cc2)nc2ccccc21)c1ccc(Cl)cc1 | 98.3%
Nc1cc(-c2ccncc2)c[nH]c1=O | 117%
O=S(=O)(Nc1ccc(Br)c(Cl)c1)c1ccc(-c2cnc(C3CC3)o2)cc1 | -23.9% (active)
O=C1/C(=C/C2=Cc3ccccc3OC2)SC(=S)N1c1ccc(F)cc1 | 112%
